In the library only some 21% were active in any assay of this set; here they are far more common.
RORgamma inh = inhibitors of mouse ROR gamma transcriptional activity; Drosophila S2 Gal4-RORgamma UAS-luciferase reporter, 20 h; Potency, µM (doses to about 53.6 µM), for the others: at the highest dose activity change, negative = inhibition, actives largely listed as inhibitors; AID 2551; hit rate 5.4% among 310,000; P51450; further: potency means the concentration at half of the fitted maximal effect; nearly all actives have a fitted effect of over 60% in size
Target sequence (P51450 whole entry, looked up, the tested form may be a part): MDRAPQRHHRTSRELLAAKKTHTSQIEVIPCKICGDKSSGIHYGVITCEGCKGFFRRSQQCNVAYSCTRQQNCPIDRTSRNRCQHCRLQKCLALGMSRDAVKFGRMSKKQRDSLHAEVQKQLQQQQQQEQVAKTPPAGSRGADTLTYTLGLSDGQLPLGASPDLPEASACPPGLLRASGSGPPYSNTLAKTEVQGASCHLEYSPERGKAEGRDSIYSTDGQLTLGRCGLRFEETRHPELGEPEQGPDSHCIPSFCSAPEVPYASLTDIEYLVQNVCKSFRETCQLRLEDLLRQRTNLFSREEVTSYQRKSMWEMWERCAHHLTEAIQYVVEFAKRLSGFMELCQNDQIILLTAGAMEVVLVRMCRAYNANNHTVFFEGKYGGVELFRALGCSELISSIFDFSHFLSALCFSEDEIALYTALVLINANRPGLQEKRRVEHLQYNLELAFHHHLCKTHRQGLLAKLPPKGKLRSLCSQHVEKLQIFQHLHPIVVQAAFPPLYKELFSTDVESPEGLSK
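Drosophila Schneider cells stably carrying a metallothionein-driven Gal4 DBD–ROR gamma fusion and a UAS-Photinus luciferase reporter were exposed to compound for 1 hr, then induced with copper sulfate (700 uM final) for 20 hr at ambient temperature before luminescence reading.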
VP16 counter = inhibits Gal4-VP16 luciferase reporter, ROR gamma counter-screen | hit rate 3.5% among 310,000 | AID 2546 | Drosophila S2 Gal4-VP16 UAS-luciferase, luminescence, 20 h | Potency, µM (highest dose often 53.6 µM), for inactives: top-dose activity, negative = inhibition, usual class: inhibitors;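 further: Gal4-VP16 expression switched on by copper sulfate through the metallothionein promoter; potency means the concentration at half of the fitted maximal effect; nearly all actives have a fitted effect of over 50% in size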
ELG1 DNA repair = ELG1-dependent DNA repair inhibition; HEK293T ELG1-luciferase reporter, luminescence, 16 h; DNA damage induced by 5-fluorouridine; Potency, µM (doses to about 46.1 µM), inactives show top-dose activity change, negative = inhibition, most hits filed as inhibitors; hit rate 2.3% among 330,000; further: potency means the concentration at half of the fitted maximal effect; nearly all actives have a fitted effect of over 55% in size
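Step one: seed 2,000 cells per well. Step two: pin-transfer compound or DMSO alongside 5-fluorouridine. Step three: incubate 16 hr, 37 °C, 5% CO2. Step four: add ONE-Glo, wait 30 min, read luminescence.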
DT40 TDP1 CPT = growth inhibition of DT40 Tdp1-/-;hTDP1 cells with camptothecin (screen for TDP1 inhibitors); chicken DT40 Tdp1-/-;hTDP1 cells + 20 nM CPT, ATP luminescence, 48 h; Potency, µM (series often up to 46.2 µM), for inactives: at the top dose activity change, negative = growth inhibition, hits mostly inhibitors; hit rate 12% among 420,000; AID 686979; further: potency means the concentration at half of the fitted maximal effect; nearly all actives have a fitted effect of over 55% in size
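Cell growth measured by CellTiter-Glo luminescence after a minimum 48 h, 37 C compound exposure with 20 nM CPT in Tdp1-knockout DT40 cells stably expressing hTDP1, seeded 400/well; qHTS titration format.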
IL-1B inflam inh = blocks inflammasome-driven IL-1 beta release; AID 743279; THP-1 LPS/ATP IL-1B secretion, AlphaLISA, 16 h; active compounds read low; activity change, % at 57.5 µM; hit rate 4.7% among 360,000; in the data active means activity change below about -50%; inconclusive means mostly about -30% to -49%
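THP-1 cells pretreated 1 hr with compounds (up to 57.5 uM final), then stimulated with LPS (250 ng/mL final) plus ATP (1.25 mM final); secreted IL-1B measured by AlphaLISA after 16 hr, decreased signal indicating inhibition.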
TDP1 cell noCPT = qHTS for Inhibitors of human tyrosyl-DNA phosphodiesterase 1 (TDP1): qHTS in cells in absence of CPT; DT40 Tdp1-/- hTDP1 cells, no CPT, ATP luminescence, 48 h; AID 686978, 2013; hit rate 15% among 420,000; Potency, µM (titrated, usually from 46.2 µM), without a hit: top-dose activity change, negative = growth inhibition, hits mostly inhibitors; further: potency means the concentration at half of the fitted maximal effect; nearly all actives have a fitted effect of over 55% in size
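Camptothecin absent (DMSO only). Human TDP1-complemented DT40 knockout cells, 400 cells/well, 37 °C for minimum 48 hr; ATP measured via CellTiter-Glo, 30 min dark incubation, luminescence.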
* marks the source's active call; other numbers are inactive results; i = inactive; ? = inconclusive; . = not tested or not shown; [ ] = remark or other dose. Unless noted, the call rests on the fitted dose curve; in most records, active means well fitted curve in the direction sought with a large enough effect; inconclusive means small, poorly fitted or top-dose-only effect, or another doubt; inactive means no such curve, though single readings can be large; an effect the other way counts as inactive or inconclusive. On the % scale 0 is the no-effect control and ±100 the full control effect.

SMILES	RORgamma inh	VP16 counter	ELG1 DNA repair	DT40 TDP1 CPT	IL-1B inflam inh	TDP1 cell noCPT
COc1ccc(/C=C2/CCCC(CN(C)C)C2=O)cc1 (stereo not drawn)	.	.	.	0.52µM*	-72*	0.58µM*
Cc1cccc(/C=N/NC(=O)c2cccc([N+](=O)[O-])c2)n1	-15%	2%	?	18µM*	-10	21µM*
CCOc1ccc(N2CC(c3nc4ccccc4n3CCOc3ccccc3OC)CC2=O)cc1 (stereo not drawn)	.	.	.	?	.	23µM*
O=C1C=CC(=O)c2c(O)c(CO)c(CO)c(O)c21	.	.	.	2.1µM*	-1	2.9µM*
Cc1ccc(S(=O)(=O)N[C@H]2COC(=O)[C@H](C)COC(=O)[C@H](C)NC(=O)C/C=C\[C@H]2C)cc1	9%[10 µM]	-3%[10 µM]	.	.	.	.
Cc1cccc(NC(=O)c2ccc3nccnc3c2)n1	10%	-2%	?	?	-20	-25%
CCOC(=O)[C@]12CCC=C1N(CCC1=CCCCC1)C(=O)[C@H](CC(=O)NCCCOC)C2	.	.	.	-22%	0	?
CS(=O)(=O)c1ccc(Cl)c(NC(=O)CNC(=O)c2ccc3c(c2)OCO3)c1	.	.	0%	-8%	39	-2%
CN(C)c1cc(C(F)(F)F)nc(-c2ccccn2)n1	?	?	12%	-16%	-4	-18%
COC(=O)c1c(C(=O)OC)c2c(-c3ccccc3)cc3cccc1n32	.	.	.	?	40	?
O=C(OCC(=O)c1c[nH]c2ccccc12)c1cccc([N+](=O)[O-])c1	.	.	?	-11%	0	11%
COC(=O)c1ccc(N2CCN(S(=O)(=O)c3c(C)cc(C)cc3C)CC2)c([N+](=O)[O-])c1	-1%	-9%	?	-6%	2	10%
CCc1ccc(-c2nc(SCC(=O)N3CCOCC3)n[nH]2)cc1	22%	-7%	?	10%	24	-12%
Cc1cc(C(=O)N(C)CC(=O)Nc2ccccc2C(F)(F)F)c(C)o1	?	?	-3%	16µM*	-28	23µM*
COc1ccccc1CNC(=O)CN1C(=O)NC2(CCCc3ccccc32)C1=O (stereo not drawn)	.	.	0%	-16%	3	-12%
CCCCCCCC/C=C\CCCCCCCC(=O)OCC(CO)OC(=O)CCCCCCC/C=C\CCCCCCCC (stereo not drawn)	-24%	-4%	.	-29%[4.12 µM]	.	-7%[4.12 µM]
FC(F)(F)c1ccccc1-c1cc(NCc2cccs2)ncn1	13%	2%	.	?	.	?
CCCC(=O)N1CCN(c2nc(CC(C)C)c3c(c2C#N)CCC3)CC1	-5%	1%	?	?	-72*	23µM*
CCOC(=O)C1=C(CSc2nc(-c3ccccc3)ccc2C#N)OC(N)=C(C#N)C1c1cccnc1 (stereo not drawn)	15%	17%	?	2.9µM*	36	4.6µM*
COCCn1cc(C(=S)N2CCCCC2)c2ccccc21	16µM*	?	21%	0%	-19	?
O=C(c1cc(-c2ccccc2)on1)N(Cc1cccnc1)C(c1ccccn1)c1nc2ccccc2[nH]1 (stereo not drawn)	.	.	.	?	25	?
Cc1ccc(F)cc1-c1nc(NCC2CC2)nc2ccsc12	.	.	.	?	-18	?
CCOC(=O)C1(N(CC)CC)Sc2cc(C)ccc2NC1=O (stereo not drawn)	8%	?	-21%	16µM*	35	18µM*
CCOc1ccc(N(CC(=O)NCC2CCCO2)C(=O)CCC(=O)Nc2nccs2)cc1 (stereo not drawn)	16%	1%	-1%	-1%	-9	-12%
Oc1ccc(-c2nnc(-c3ccc(O)cc3)nn2)cc1	11µM*	?	?	-18%	-26	-2%
SMILES	RORgamma inh	VP16 counter	ELG1 DNA repair	DT40 TDP1 CPT	IL-1B inflam inh	TDP1 cell noCPT
COc1ccccc1NS(=O)(=O)c1cccc(N=C2N=C(N)c3ccccc32)c1	16%	?	-24%	-23%	-66*	23µM*
COC(=O)C/C=C\[C@@H](C)[C@@H](/C=N\OCC[C@@H]1C=C[C@H](OC(C)=O)[C@H](COC(C)=O)O1)OC	14%[10 µM]	9%[10 µM]	.	.	.	.
COc1ccc(-c2ccc(C(=O)N3CCc4c(cnc(C)c4CNS(=O)(=O)N(C)C)C3)o2)cc1	.	.	.	-3%[9.04 µM]	.	?
COc1ccc(NC(=O)c2cc3c(s2)-c2c(C)cccc2OC3)c(OC)c1	.	.	.	?	.	23µM*
COc1ccc(NC(=O)CN(C)CC(=O)c2c(C)[nH]c3ccccc23)cc1	.	.	?	?	4	?
Cn1c(SCC(=O)c2ccc3c(c2)Cc2ccccc2-3)nnc1-c1ccccc1	-17%	-4%	12%	-29%	-13	29µM*
O=C(NCc1ccc(F)cc1)c1cc(C2CCCCN2C(=O)c2ccccc2)on1 (stereo not drawn)	.	.	.	?	-2	?
CC(C)NC(=O)C1(C)Cc2c(-c3cccc(C(F)(F)F)c3)ccnc2O1 (stereo not drawn)	.	.	.	18µM*	27	12µM*
CCCn1c(C2CC(=O)N(c3cc(OC)ccc3OC)C2)nc2ccccc21 (stereo not drawn)	22%	-2%	?	21µM*	-6	?
Nc1[nH]c(C(=O)c2ccccc2)c(-c2ccc(F)cc2)c1C(=O)NCCc1c[nH]c2ccccc12	.	.	.	?	?	23µM*
Cn1c(N)c(C(=O)CNC2CCCCC2)c(=O)n(C)c1=O	.	.	.	-12%	-3	-7%
Cc1cc(C(=O)Nc2ccc(Cl)cc2)c(C)n1Cc1cccs1	?	-24%	?	?	.	8.2µM*
Cc1ccc2c(CC(=O)N3CCOc4ccc(CN5CCOCC5)cc4C3)cc(=O)oc2c1	.	.	.	-3%[9.04 µM]	.	-18%
CCc1ccc(CNC(=O)c2ccc(-n3c(C)cc4c3CCC(C)C4)cc2)cc1 (stereo not drawn)	.	.	.	16µM*	.	21µM*
CCOC(=O)N1CCN(C(=O)CCCn2nc(C)c3sc4ccccc4c3c2=O)CC1	16%	-5%	?	?	?	26µM*
COc1ccc(CNC(=O)C2CCN(c3nc4ccc(C)cc4[nH]3)CC2)cc1	.	.	.	?	.	10µM*

High-throughput results (PubChem)
